# Source: PubChem BioAssay (EPA / NIEHS)
# Active and inactive are the calls of the source. How the source made its calls: active means hit-call score of the fitted dose curve at least 0.9, where 1 is the maximum; inactive means score below 0.9.
# Assay: CCTE_Harrill_HTTr_Apoptosis_MCF7: CCTE's 6-hour Apoptosis Assessment for the High-Throughput Transcriptomics (HTTr) Platform, in MCF-7 cells cultured in DMEM + 10% fetal bovine serum, Harrill Lab (AID 2284011)
# Procedure, shortened: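 MCF-7 (DMEM + 10% FBS), 384-well; 8-pt dilution series, 6 h chemical exposure; caspase-3/7 activation via CellEvent Caspase 3/7 Green, HCI; bidirectional fit vs DMSO.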
row,Structure (SMILES),outcome
1,CC[C@H]1OC(=O)[C@H](C)[C@@H](O[C@H]2C[C@@](C)(OC)[C@@H](O)[C@H](C)O2)[C@H](C)[C@@H](O[C@@H]2O[C@H](C)C[C@H](N(C)C)[C@H]2O)[C@](C)(O)C[C@@H](C)C(=O)[C@H](C)[C@@H](O)[C@]1(C)O,inactive
2,O=c1[nH]c2ccc(S(=O)CCN3CCC(Cc4ccc(F)cc4)CC3)cc2o1 (stereo not drawn),inactive
3,CC(=O)OCCC(C)C,inactive
4,Cn1c(=O)c2c(ncn2C)n(C)c1=O,inactive
5,CCCCCCCCO,inactive
6,CC[C@H]1CC[C@H](NCc2cc3c(cc2OC)[C@H]2C[C@H]2C(=O)N3C)[C@H](c2ccccc2)N1,inactive
7,CCOC(=O)CC(CC(=O)OCC)(OC(C)=O)C(=O)OCC,inactive
8,COc1cccc(-c2ccc(/C=C\CN3CCCCCC3)cc2Cl)c1,inactive
9,COc1ccc2sc(C(=O)Nc3nnn[nH]3)c(OC(C)C)c2c1,inactive
10,COc1ccc(/C=C/S(=O)(=O)NC(=O)c2ccc(C)cc2Cl)cc1,inactive
11,CCOC(=O)COc1ccc2c(c1)CC(NCC(O)c1cccc(Cl)c1)CC2 (stereo not drawn),inactive
12,O=C(O)CCN(C1(C(=O)NO)CCCC1)S(=O)(=O)c1ccc(Oc2ccc(F)cc2)cc1,inactive
13,CCCCCCCCCCCCc1ccccc1,inactive
14,CNCc1ccc(NC(=O)c2c[nH]c3c2C(=O)CCC3)cc1,inactive
15,CN(C)c1ccc(Cc2ccc(N(C)C)cc2)cc1,inactive
16,O=c1n(CC2CO2)c(=O)n(CC2CO2)c(=O)n1CC1CO1 (stereo not drawn),inactive
17,CC(C)=CCCC(C)=CC=O,inactive
18,O=C(O)CC(O)C(=O)O (stereo not drawn),inactive
